Results on 27 compounds are retold here after paper PMC5540273 (PLoS ONE, 2017).

Each structure is given as a SMILES string.
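Further: KINOMEscan kinase panel screen.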

The subject of one experiment is CDKL5. The conditions noted are these: concentration: 1 μM,replicates: in singlicate; n = 1.
With `Cc1cc(C(=O)Nc2ccc(Oc3ccc4nc(NC(=O)C5CC5)cn4n3)cc2)nn1-c1ccccc1`, the “%Inh” value was determined as 0%. Consider `CN(C)CC(O)COc1ccc(Nc2nccc(-c3cnn4nc(N5CCOCC5)ccc34)n2)cc1` (centres unmarked) [GW767488], for which the “%Inh” value amounted to 98.2%. On the same count and under the same terms, under `CCN(CC)CCOc1ccc(Nc2ncc3cc(-c4c(Cl)cccc4Cl)c(=O)n(C)c3n2)cc1` [SB-601273] stands 0%; under `Cc1cc2cn[nH]c2cc1-c1cccc2c(N)c(C(N)=O)nnc12`, 6%. On the same count and under the same terms, under `O=C(NCCNc1ccnc(NCc2ccc(F)cc2)n1)c1cc2ccccc2s1` [GSK1379944] stands 0%. Same read-out and setting: the same measure for `COc1ccc(C[C@@H](CN)NC(=O)c2cc(Br)c(-c3ccnc4[nH]ccc34)s2)cc1.Cl.Cl` [GSK1389063]: 95.5%; for `CN(C)CCOc1ccc(-c2cc(-c3c[nH]nc3-c3ccccn3)ccn2)cc1` [GW835314]: 1%. As for `Cl.Cl.NC[C@H](CC1CCCCC1)NC(=O)c1cc(Br)c(-c2ccnc3[nH]ccc23)s1` [GSK1581427], the “%Inh” value is reported as 0%. Same read-out and setting: the same measure for `Cl.Oc1cc(-c2nc(-c3ccccc3)[nH]c2-c2ccncc2)ccc1Cl` [SB-386023]: 2%.

`Cc1ccc2c(-c3ccncc3)c(-c3ccc(F)cc3)nn2c1.Cl` [GW461484]: the “%Inh” value was 0%. The same measure, in the same setting: under `Nc1nc(Nc2ccccc2)cc(-c2ccc3c(N)n[nH]c3c2)n1` [GSK2225749] stands 0%. The same measure, in the same setting: the same measure for `C[C@@H](Oc1cc(-c2cnn(C3CCNCC3)c2)cnc1N)c1c(Cl)ccc(F)c1Cl`: 18%. Regarding `C=CC(=O)Nc1cc2c(Nc3ccc(F)c(Cl)c3)ncnc2cc1OCCCN1CCOCC1` [GW781483], the “%Inh” value is given as 1%. Same read-out and setting: under `Cc1ccc(-n2nc(C(C)(C)C)cc2NC(=O)Nc2ccc(OCCN3CCOCC3)c3ccccc23)cc1` [GW839464] stands 4%; under `CC(C)Nc1cc(-c2ccc3c(N)n[nH]c3c2)nc(N)n1` [GSK2221681], 0%. On the same count and under the same terms, under `Cl.Cl.NC[C@H](Cc1ccc(C(F)(F)F)cc1)NC(=O)c1cc(Br)c(-c2ccnc3[nH]ccc23)s1` [GSK1487252] stands 0%; under `CCN(CC)CCCCNc1ncc2cc(-c3c(Cl)cccc3Cl)c(NC(=O)NC(C)(C)C)nc2n1`, 0%. The same measure, in the same setting: under `C[C@@H]1CCN(C(=O)CC#N)C[C@@H]1N(C)c1ncnc2[nH]ccc12` stands 0%; under `Cc1n[nH]c2ccc(-c3cc(OC[C@@H](N)Cc4ccccc4)cnc3-c3ccoc3)cc12.O=C(O)C(F)(F)F.O=C(O)C(F)(F)F` [GSK507358], 0%. On to `O=C(NCCCN1CCOC1=O)c1cnc(NCc2cc(Cl)ccc2Cl)nc1NC1CCCC1`, for which the “%Inh” value amounted to 0%. As to `Cl.Cl.Nc1nc(-c2ccc3c(N)n[nH]c3c2)cc(N2CCCC(NC(=O)c3ccccc3)C2)n1` (centres unmarked) [GSK2286775], the “%Inh” value is listed as 1%. Same read-out and setting: under `Cc1occc1-c1nc(N)c(OC[C@@H](N)Cc2c[nH]c3ccccc23)cc1-c1cc2c(C)n[nH]c2cn1` [GSK1660450] stands 47%; under `CCn1c(-c2nonc2N)nc2c(C#CC(C)(C)O)nc(OCCN)cc21.Cl.Cl` [GSK902056], 5%; under `CNC(=O)c1ccccc1Sc1ccc2c(/C=C/c3ccccn3)n[nH]c2c1`, 0%. As to `CC(C)N1C(=O)Cc2cc(Nc3ncc(C(F)(F)F)c(NCc4cccc(S(C)(=O)=O)c4)n3)ccc21`, the “%Inh” value is reported as 1%.

As to `C[C@H]1Oc2cc(cnc2N)-c2c(nn(C)c2C#N)CN(C)C(=O)c2ccc(F)cc21`, the “%Inh” value is recorded as 0%. The same measure, in the same setting: the same measure for `NC(=O)c1cc(-c2ccccc2)cc2c(C3CCNCC3)c[nH]c12` [GSK301362]: 0%.

A further experiment concerns CHEK1. The conditions noted are these: concentration: 1 μM,replicates: in singlicate; n = 1.
Consider `Cc1cc(C(=O)Nc2ccc(Oc3ccc4nc(NC(=O)C5CC5)cn4n3)cc2)nn1-c1ccccc1`, for which the “%Inh” value is reported as 0%. On the same count and under the same terms, the same measure for `CN(C)CC(O)COc1ccc(Nc2nccc(-c3cnn4nc(N5CCOCC5)ccc34)n2)cc1` (centres unmarked) [GW767488]: 0%. Still for that read-out and setting: the same measure for `CCN(CC)CCOc1ccc(Nc2ncc3cc(-c4c(Cl)cccc4Cl)c(=O)n(C)c3n2)cc1` [SB-601273]: 52%; for `Cc1cc2cn[nH]c2cc1-c1cccc2c(N)c(C(N)=O)nnc12`: 0%. Turning to `O=C(NCCNc1ccnc(NCc2ccc(F)cc2)n1)c1cc2ccccc2s1` [GSK1379944], the “%Inh” value is on record as 100%. On the same count and under the same terms, under `COc1ccc(C[C@@H](CN)NC(=O)c2cc(Br)c(-c3ccnc4[nH]ccc34)s2)cc1.Cl.Cl` [GSK1389063] stands 89%. On the same count and under the same terms, the same measure for `CN(C)CCOc1ccc(-c2cc(-c3c[nH]nc3-c3ccccn3)ccn2)cc1` [GW835314]: 0%.

In the case of `Cl.Cl.NC[C@H](CC1CCCCC1)NC(=O)c1cc(Br)c(-c2ccnc3[nH]ccc23)s1` [GSK1581427], the “%Inh” value came out at 60%. On the same count and under the same terms, the same measure for `Cl.Oc1cc(-c2nc(-c3ccccc3)[nH]c2-c2ccncc2)ccc1Cl` [SB-386023]: 0%; for `Cc1ccc2c(-c3ccncc3)c(-c3ccc(F)cc3)nn2c1.Cl` [GW461484]: 40%; for `Nc1nc(Nc2ccccc2)cc(-c2ccc3c(N)n[nH]c3c2)n1` [GSK2225749]: 0%. For `C[C@@H](Oc1cc(-c2cnn(C3CCNCC3)c2)cnc1N)c1c(Cl)ccc(F)c1Cl`, the “%Inh” value is 0%. As for `C=CC(=O)Nc1cc2c(Nc3ccc(F)c(Cl)c3)ncnc2cc1OCCCN1CCOCC1` [GW781483], the “%Inh” value worked out at 0%. Still for that read-out and setting: under `Cc1ccc(-n2nc(C(C)(C)C)cc2NC(=O)Nc2ccc(OCCN3CCOCC3)c3ccccc23)cc1` [GW839464] stands 1%; under `CC(C)Nc1cc(-c2ccc3c(N)n[nH]c3c2)nc(N)n1` [GSK2221681], 0%; under `Cl.Cl.NC[C@H](Cc1ccc(C(F)(F)F)cc1)NC(=O)c1cc(Br)c(-c2ccnc3[nH]ccc23)s1` [GSK1487252], 14%.

As for `CCN(CC)CCCCNc1ncc2cc(-c3c(Cl)cccc3Cl)c(NC(=O)NC(C)(C)C)nc2n1`, the “%Inh” value worked out at 0%. As for `C[C@@H]1CCN(C(=O)CC#N)C[C@@H]1N(C)c1ncnc2[nH]ccc12`, the “%Inh” value was determined as 0%. For `Cc1n[nH]c2ccc(-c3cc(OC[C@@H](N)Cc4ccccc4)cnc3-c3ccoc3)cc12.O=C(O)C(F)(F)F.O=C(O)C(F)(F)F` [GSK507358], the “%Inh” value amounted to 0%. Same read-out and setting: the same measure for `O=C(NCCCN1CCOC1=O)c1cnc(NCc2cc(Cl)ccc2Cl)nc1NC1CCCC1`: 9%.

In the case of `Cl.Cl.Nc1nc(-c2ccc3c(N)n[nH]c3c2)cc(N2CCCC(NC(=O)c3ccccc3)C2)n1` (centres unmarked) [GSK2286775], the “%Inh” value is recorded as 0%.

Consider `Cc1occc1-c1nc(N)c(OC[C@@H](N)Cc2c[nH]c3ccccc23)cc1-c1cc2c(C)n[nH]c2cn1` [GSK1660450], for which the “%Inh” value is given as 9%. Take `CCn1c(-c2nonc2N)nc2c(C#CC(C)(C)O)nc(OCCN)cc21.Cl.Cl` [GSK902056]: the “%Inh” value stood at 12%. The same measure, in the same setting: under `CC(C)N1C(=O)Cc2cc(Nc3ncc(C(F)(F)F)c(NCc4cccc(S(C)(=O)=O)c4)n3)ccc21` stands 0%.

In the case of `C[C@H]1Oc2cc(cnc2N)-c2c(nn(C)c2C#N)CN(C)C(=O)c2ccc(F)cc21`, the “%Inh” value is given as 16%. For `NC(=O)c1cc(-c2ccccc2)cc2c(C3CCNCC3)c[nH]c12` [GSK301362], the “%Inh” value is 20%.
